# From PubChem
# Only some compounds are listed: those with a hit (about 6.7% of all), similar ones and a draw of the others.
# KB-3-1 tox: kills parental KB-3-1 adenocarcinoma cells. KB-3-1 viability, CellTiter-Glo ATP luminescence, 72 h. Potency, µM (series often up to 46.1 µM), usual class: cytotoxic. actives 1.4% (n = 400,000). AID 1347075; further: on the % scale 0 is the no-effect control and ±100 the full control effect; nearly all actives have a fitted effect of over 60% in size
#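 Luminescent ATP read-out (CellTiter-Glo) measures survival of drug-naive KB-3-1 cells after 72 h compound exposure at 37 °C. Titration series was screened from lowest to highest concentration, with DMSO vehicle plates as background controls.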
# MCF10A rereplic: inducers of DNA re-replication in MCF 10A breast cells | actives 2.9% (n = 350,000) | Potency, µM (highest dose often 46.1 µM), without a hit: at the top dose activity, positive = re-replication, usual class: activators | MCF 10A DNA re-replication, Hoechst nuclear intensity, 48 h; further: % of control where 0% means no effect; nearly all actives have a fitted effect of over 50% in size
# PINK1 modulator: changes PINK1 expression; PINK1 immunofluorescence, high-content cytometry, 24 h; Potency, µM (series often up to 76.6 µM), without a hit: at the highest dose activation (PINK1 increase), most hits filed as activators; actives 0.2% (n = 410,000); active means well fitted activation curve with a large enough effect; inconclusive means small, poorly fitted or top-dose-only effect; cell line not stated here; further: % of control where 0% means no effect; nearly all actives have a fitted effect of over 65% in size
#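 PINK1 protein, normally rapidly degraded, was detected by immunofluorescence after 24 hour compound treatment of a stable cell line. Titration data (5 concentrations) came from laser-scanning cytometry, with CCCP-treated wells as controls.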
# KB-V1 MDR tox: kills drug-selected multidrug resistant KB-V1 cells | Potency, µM (series often up to 46.1 µM), actives largely listed as cytotoxic | KB-V1 MDR cells viability, CellTiter-Glo, 72 h | actives 3.4% (n = 400,000); further: on the % scale 0 is the no-effect control and ±100 the full control effect; nearly all actives have a fitted effect of over 60% in size
#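 Cytotoxicity via CellTiter-Glo luminescence after 72 h compound exposure at 37 degrees C. Cells: drug-selected KB-V1 line, DMEM phenol-red free plus 10% FBS. Compounds tested at multiple concentrations; normalized data fitted to concentration-effect curves.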
# SW480 rerep: DNA re-replication induction in SW480 cells; SW480 DNA re-replication, Hoechst DNA content imaging, 48 h; Potency, µM (series often up to 46.1 µM), without a hit: at the highest dose re-replication activation, usual class: activators; actives 1.8% (n = 340,000); AID 624297; further: % of control where 0% means no effect; nearly all actives have a fitted effect of over 55% in size
#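 Compounds, transferred as 23 nL by pin tool, were incubated with cells for 48 hr; DNA content per nucleus was then quantified by Hoechst staining and fluorescence plate imaging.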
# * = called active by the depositor; i = inactive; ? = inconclusive; / = no result shown; ! = not active in a repeat; [ ] = dose if it differs, or a comment. Unless noted, the call rests on the fitted dose curve; in most records, active means well fitted curve in the direction sought with a large enough effect; inconclusive means small, poorly fitted or top-dose-only effect, or another doubt; inactive means no such curve, though single readings can be large; an effect the other way counts as inactive or inconclusive. Potency means the concentration at half of the fitted maximal effect.
SMILES,KB-3-1 tox,MCF10A rereplic,PINK1 modulator,KB-V1 MDR tox,SW480 rerep
CCN(CC)c1cc(C)c(/C=C/c2ccnc3ccccc23)cc1C,11.6µM*,/,0.0%,?,/
CCC(C)(c1nnnn1-c1c(C)cccc1C)N(N=O)c1cccc(C(F)(F)F)c1 (stereo not drawn),?,22.3%,-1.6%,16.4µM*,?
Cn1ncc(Cl)c1C(=O)NCc1ccc2c(c1)OCO2,i,1.4%,-1.6%,i,-23.3%
Cc1ccc(NC(=O)Cn2sc3nc(C)cc(C)c3c2=O)c(Cl)c1,i,4.61µM*,0.3%,i,?
O=C1[C@@H]2Cc3c([nH]c4ccccc34)[C@@H](c3ccccc3)N2C(=O)[C@@H]2Cc3c([nH]c4ccccc34)[C@@H](c3ccccc3)N12,/,?,/,/,23.1µM*
CN1C(=O)C(CC#N)(C2(CC#N)C(=O)N(C)c3ccccc32)c2ccccc21 (stereo not drawn),i,7.9%,-0.5%,i,0.8%
O=C1N=C(N2CCN(c3ccccc3)CC2)S/C1=C\c1cn[nH]c1-c1ccccc1,?,-85.2%,?,?,-5.9%
N#Cc1c(-c2ccc(F)cc2)c2c([nH]c1=O)-c1ccccc1OC2,i,4.11µM*,6.2%,i,6.51µM*
O=[N+]([O-])c1ccc(S(=O)(=O)Nc2nc3ccccc3nc2Nc2ccccc2)cc1,i,9.7%,35.5µM*,5.17µM*,12.9%
O=C(NCc1ccccc1)C(c1cccs1)N(Cc1cccs1)C(=O)c1cnccn1 (stereo not drawn),i,?,1.0%,2.59µM*,9.3%
Cc1ccc(/C=N/NC(=O)c2c(C)nc3ccc(Br)cn23)cc1,1.46µM*,?,6.3%,1.3µM*,1.46µM*
COc1ccccc1CNC(=O)COC(=O)c1cc(=O)[nH]c2ccccc12,i,5.4%,1.5%,i,-25.5%
CS(=O)(=O)N1CCN(c2ccccc2NC(=O)c2cccs2)CC1,i,-3.0%,-1.3%,i,2.8%
O=C(CCCN1C(=O)/C(=C/c2cccs2)SC1=S)Nc1cccnc1,i,-28.2%,7.8%,i,-46.1%
CSCCC(C)N1CCC(Oc2ccc(C(=O)N3CCCC3)cc2)CC1 (stereo not drawn),i,-4.6%,-1.6%,i,1.9%
COc1ccc(OC)c(C2=Nn3c(nnc3-c3ccncc3)SC2)c1,i,-2.8%,0.4%,i,?
COCCn1c(=O)c(-c2cccs2)nc2cnc(OC)nc21,/,/,-0.2%,/,/
COc1ccc(-c2cc(C(F)(F)F)n3nc(C(=O)N4CCN5CCCC5C4)cc3n2)cc1OC (stereo not drawn),i,11.6µM*,1.5%,i,?
Cc1ccc(C(=O)Nc2cccc3[nH]c(C(F)(F)F)nc23)cc1,16.4µM*,?,?,18.4µM*,25.3%
CCN(Cc1ccccc1)C(c1cc2cc(C)ccc2[nH]c1=O)c1nnnn1CCOC (stereo not drawn),?,0.7%,2.3%,16.4µM*,2.8%
CC(C)[C@H](NS(=O)(=O)c1ccccc1)C(=O)Nc1ccccc1N1CCOCC1,i,1.8%,-0.2%,8.2µM*,-2.1%
O=C1N/C(=C\c2ccc(O)cc2)C(=O)c2ccccc21,?,3.16µM*,2.7%[38.3 µM],i,12.6µM*
Cc1csc(NC(=O)c2ccc(Cl)nc2)n1,i,0.4%,5.2%,i,20.1%
COc1ccc(S(=O)(=O)NCc2ccccn2)cc1NC(=O)c1ccccc1F,1.46µM*,13µM*,4.9%,1.84µM*,5.8µM*
O=C(Nc1ccc(O)cc1)c1ccc(NC(=O)c2cccs2)cc1,18.4µM*,18.4µM*,6.9%,i,-10.1%
SMILES,KB-3-1 tox,MCF10A rereplic,PINK1 modulator,KB-V1 MDR tox,SW480 rerep
Cc1ccc(Cl)c(NC(=O)CCl)c1Cl,23.1µM*,4.4%,9.1%,i,10.6%
COc1ccc(NCc2nc3ccccc3n2CCOc2ccccc2C)cc1,i,/,-0.3%,?,/
Cc1nc2c3ccccc3n(Cc3ccccc3F)c2s1,i,14.6µM*,12.3%,?,16.8%
CCOc1ccc2cc(C#N)c(SCC(=O)N3CCC(C)CC3)nc2c1,i,?,?,2.59µM*,0.0%
O=C(Nc1ccc(N2CCN(C(=O)c3ccccc3)CC2)c(Cl)c1)c1ccco1,?,?,0.9%,?,-0.8%
O=C(Nc1ccc2ccccc2c1)c1cccnc1,i,1.3%,0.7%,i,-1.1%
O=C(/C=C/c1ccccc1)NNC(=O)c1cccc(Cl)c1,i,-2.8%,15.8%[38.3 µM],i,-1.6%
Clc1ccc(C2=NN(c3ccccc3)C(c3ccco3)C2)cc1 (stereo not drawn),i,0.731µM*,12.6%,i,3.66µM*
COc1cccc(CN2CCN(Cc3cccc(Oc4ccccc4)c3)CC2)c1OC,i,14.6µM*,?,i,23.1µM*
Cc1ccc(CSc2nc3ccncc3n2Cc2nc(-c3ccc(Cl)cc3)oc2C)cc1,i,/,5.4%,i,/
COc1cc(C(C(=O)NC(C)(C)C)N(Cc2ccccc2)C(=O)c2cnccn2)cc(OC)c1OC (stereo not drawn),i,?,0.5%[38.3 µM],i,?
COc1ccc(NC(=O)c2ccc(-c3ccc([N+](=O)[O-])cc3)o2)cc1,i,7.8%,9.1%,i,-10.3%
Cn1c(-c2ccc(F)cc2)cnc1NCc1ccccc1,?,?,8.8%[38.3 µM],20.6µM*,?
Cc1ccc(C)c(NC(=S)NCc2ccc3[nH]c4c(c3c2)CCCC4)c1,?,?,25.3%,?,?
COc1cccc(CNc2ncnc3sc(C(=O)N4CC5CCC4C5)c(C)c23)c1OC (stereo not drawn),/,/,-0.6%,/,/
COC(=O)c1c(-c2ccccc2)csc1NC(=O)CSc1ncnc2sc(C)c(C)c12,i,-6.4%,1.6%,11.6µM*,3.0%
Cc1nc2c(-c3ccccc3)c(C)nn2c(C)c1CC(=O)O,i,14.6µM*,0.3%,i,10.8%
COc1cc(/C=c2\s/c(=C\C(=O)C(C)(C)C)[nH]c2=O)cc(OC)c1OC,i,18.4µM*,5.2%,?,4.11µM*
COC(=O)c1ccc2nc(-c3ccc(Cl)cc3)c(CC3CCCCC3)n2c1,?,/,1.7%,16.4µM*,/
C/C=C/c1ccc(OCCCCN2CCN(CC)CC2)c(OC)c1,i,-5.1%,-1.7%,i,8.2µM*
CCOc1ccccc1OCC(=O)N/N=C(\C)Cc1ccc(OC)cc1,?,?,29.9%,?,8.2µM*
Cc1c(CCNC(=O)c2c(F)cccc2F)sc2nc(-c3ccc(F)cc3)nn12,/,/,0.2%,/,/
Cc1ccc(Cn2ncc3c(N4CCN(Cc5ccc(Cl)cc5)CC4)ncnc32)cc1,?,?,4.8%,2.59µM*,11.1%
